Source: the supplement of paper PMC10127200
Counter-ions that a name gives are not always drawn.

system: 786-O; test: Euclidean distance of Cell Painting phenotypic profile (signed KS, 77 features) to DMSO centroid (dimensionless distance); 5 or 10 uM (library dependent); higher = stronger phenotypic change vs DMSO (phenoactivity); conditions: 48 h
How it was run: (§1)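 At 10 or 5 uM, as set by the library, and 0.1% DMSO final, compounds were applied for 48 h to five cancer lines and one healthy fibroblast line. Stained cells were imaged confocally at 20X in 9 fields per well, and Harmony extracted 77 features scored as signed Kolmogorov-Smirnov statistics against vehicle wells on the same plate. Profiles underwent plate-position correction, correlation weighting and replicate averaging at the top dose. Phenoactivity is the Euclidean distance from each such profile to the median vehicle profile.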

Going from `COc1c(C)c(C(=O)c2ccc(N)c(C(=O)O)c2)n2ccccc12` to `CC[C@@H](Nc1c(Nc2cccc(C(=O)N(C)C)c2O)c(=O)c1=O)c1ccc(C)o1`, the Euclidean distance rises from 0.838 to 1.24.

Compared with `CN[C@H]1C(=O)N[C@@H]2Cc3ccc(cc3)Oc3cc4cc(c3O[C@@H]3O[C@H](C(=O)O)[C@@H](O)[C@H](O)[C@H]3NC(=O)CCCCCCCCC(C)C)Oc3ccc(cc3Cl)[C@@H](O)[C@@H]3NC(=O)[C@H](NC(=O)[C@@H]4NC(=O)[C@@H](NC2=O)c2cc(cc(O)c2Cl)Oc2cc1ccc2O)c1ccc(O)c(c1)-c1c(O[C@H]2O[C@H](CO)[C@@H](O)[C@H](O)[C@@H]2O)cc(O)cc1[C@@H](C(=O)NCCCN(C)C)NC3=O` [Dalbavancin], `CCCCNC(=O)NS(=O)(=O)c1ccc(C)cc1` [Tolbutamide] is higher in Euclidean distance: 0.58 for the first, 1.41 for the second.

system: A549; test: as above; conditions: 48 h
How it was run: as §1

Going from `O=C(CCc1ccc(O)cc1)c1c(O)cc(O)cc1O` [Phloretin] to `O=C(O)Cc1ccccc1Nc1c(Cl)cccc1Cl` [Diclofenac Epolamine], the Euclidean distance falls from 0.656 to 0.571.

Compared with `CS(=O)(=O)c1ccc([C@@H](O)[C@@H](CO)NC(=O)C(Cl)Cl)cc1` [Thiamphenicol], `CCCCOC(=O)c1ccc(N)cc1` [Butamben] is higher in Euclidean distance: 0.742 for the first, 0.881 for the second.

First: CCCCCCCCCC(=O)OC1(c2ccc(Cl)cc2)CCN(CCCC(=O)c2ccc(F)cc2)CC1 [Haloperidol Decanoate]
Second: CCCCc1nc(-c2ccc(OCCCN(CC)CC)cc2)cn1-c1ccc(Oc2ccc(Cl)cc2)cc1 [Azeliragon]
The Euclidean distance of the first is lower: 1.13 for the first, 4.65 for the second.

First: CC(C)(C)NCC(O)c1cc(O)cc(O)c1 (configuration not stated) [Terbutaline Sulfate]
Second: CC(C)NNC(=O)c1ccncc1 [Iproniazid]
The Euclidean distance of the first is higher: 0.707 for the first, 0.606 for the second.

Compared with `CN(C)CCCN1c2ccccc2Sc2ccccc21` [Promazine hydrochloride], `Oc1c2ccccc2c2c3c(cccc13)N=N2` is higher in Euclidean distance: 0.965 for the first, 1.08 for the second.

Compared with `COCCCN1CCC(NC(=O)c2cc(Cl)c(N)c3c2OCC3)CC1` [Prucalopride Succinat], `CCc1c(C)[nH]c2c1C(=O)C(CN1CCOCC1)CC2` (configuration not stated) [Molindone hydrochloride] is lower in Euclidean distance: 0.777 for the first, 0.479 for the second.

First: O=C(O)C(O)C(O)C(=O)O (configuration not stated) [Tartaric acid]
Second: CC(C)(S)[C@@H](N)C(=O)O [Penicillamine]
The Euclidean distance of the first is lower: 0.688 for the first, 1.29 for the second.

Going from `COc1ccc(COc2ccc(Cc3cnc(N)nc3N)cc2OC)cc1` to `COc1ccc(-c2nc3cc(C4=NNC(=O)CC4C)ccc3[nH]2)cc1` (configuration not stated) [Pimobendan], the Euclidean distance rises from 1.1 to 1.4.

Going from `CCCCCCCCCCCCC[N+](C)(C)Cc1ccccc1` [Benzalkonium chloride] to `Nc1ncnc2c1c(-c1cccc(OCc3ccccc3)c1)cn2C1CC(CN2CCCC2)C1` (configuration not stated), the Euclidean distance rises from 2.29 to 3.18.

Going from `CCCNS(=O)(=O)Nc1ncnc(OCCOc2ncc(Br)cn2)c1-c1ccc(Br)cc1` [Macitentan] to `CCN(CC)CCNC(=O)c1c(C)[nH]c(/C=C2\C(=O)Nc3ccc(F)cc32)c1C` [Sunitinib], the Euclidean distance rises from 0.708 to 3.66.

Going from `Fc1ccc([C@@H]2CCNC[C@H]2COc2ccc3c(c2)OCO3)cc1` [Paroxetine HCl] to `O=C(NCc1c(F)cc(F)cc1F)c1cn2c(c(O)c1=O)C(=O)N1[C@H]3CC[C@H](C3)O[C@@H]1C2` [Bictegravir], the Euclidean distance rises from 1.59 to 3.73.

First: CCCCCCCCCC(=O)N[C@H]1[C@H](Oc2c3cc4cc2Oc2ccc(cc2Cl)[C@@H](O[C@@H]2O[C@H](CO)[C@@H](O)[C@H](O)[C@H]2NC(C)=O)[C@@H]2NC(=O)[C@H](NC(=O)[C@@H]4NC(=O)[C@H]4NC(=O)[C@@H](Cc5ccc(c(Cl)c5)O3)NC(=O)[C@H](N)c3ccc(O)c(c3)Oc3cc(O)cc4c3)c3ccc(O)c(c3)-c3c(OC4O[C@H](CO)[C@@H](O)[C@H](O)[C@@H]4O)cc(O)cc3[C@@H](C(=O)O)NC2=O)O[C@H](CO)[C@@H](O)[C@@H]1O (some centres not stated) [Teicoplanin]
Second: COC(=O)C1=C(C)NC(C)=C(C(=O)OCCN2CCN(C(c3ccccc3)c3ccccc3)CC2)C1c1cccc([N+](=O)[O-])c1 (configuration not stated) [Manidipine 2HCl]
The Euclidean distance of the first is lower: 1.18 for the first, 2.35 for the second.

Going from `C#CCN(C)CCCOc1ccc(Cl)cc1Cl` [Clorgyline HCl] to `COc1ccccc1N1CCN(CCN2C(=O)CC3(CCCC3)CC2=O)CC1`, the Euclidean distance rises from 0.714 to 1.72.

Going from `Nc1nccs1` [Aminothiazole] to `COc1nc(C)nc(Cl)c1NC1=NCCN1` [Moxonidine], the Euclidean distance falls from 1.79 to 0.652.
